The structures appear in SMILES notation. The campaign covered roughly 52,000 compounds. About 1,700 (3.3%) were called active. For the sample, actives were picked, then their nearest neighbours and some compounds at random. A number with no mark means an inactive call. Cut-off read from the data, not from the text of the source: active = survival mostly below about 52% (no sharp cut-off); inactive = mostly above about 56%.

From PubChem BioAssay AID463173 (ICCB-Longwood Screening Facility, Harvard Medical School, 2010) come the findings set out here.

The test system of this test is Wild type. Put plainly: growth inhibition of S. aureus wild type versus tarO mutant, primary screen, teichoic acid synthesis inhibitors, RN4220, OD600 (AID 463173). To be noted: S. aureus RN4220 wild type/DeltatarO growth, OD600, 18 h, stronger effect = lower value, screened at 18.75 µg/mL (by protocol).
As to `COc1ccccc1Nc1c2c(nc3ccc(NC(=O)c4cccc(F)c4)cc13)CCCC2`, the survival is 35%.
For `Cc1nccn1S(=O)(=O)c1c(C(C)C)cc(C(C)C)cc1C(C)C`, the survival is 119%.
In the case of `Cc1ccc(NC(c2cccc(Cl)c2)c2nnc(-c3ccccc3)o2)cc1F` (centres undefined) it was 90%; in that of `CC(C)Oc1ccc(CNS(=O)(=O)c2cnc(N)nc2)cc1`, 111%; in that of `Cc1ccc(Cl)cc1NC(=O)c1ccc(-c2nc(CSc3ccccc3)c(C)o2)cc1`, 55%.
Take `COc1cc(Nc2nc(-c3ccc(OC)c(OC)c3)nc3ccccc23)cc(OC)c1`: the survival was 0% (active).
On to `Cc1ccc(-c2nc3ccccn3c2Nc2c(C)cccc2C)o1`, for which the survival was -20% (active).
In the case of `Cc1cccc(NC(=O)C(Cc2ccccc2)n2cccc2)c1C` (centres undefined) it was 84%; in that of `CCC(=O)C1=C(c2ccc(C)cc2)N(C(=O)CC)n2c(nnc2C2CCCCC2)S1`, 76%; in that of `COC(=O)c1c(NC(=O)COc2cccc(C(F)(F)F)c2)sc2c1CCCC2`, 72%.
On to `COc1cccc(NC(=O)c2cnc(SCC(=O)N3CCCc4ccccc43)n(C)c2=O)c1`, for which the survival was 54%.
Turning to `CC1=C(C(=O)Nc2ccccc2)C(c2cccn2C)n2ncnc2N1` (centres undefined), the survival was 76%.
Take `O=C(Nc1cc(C(F)(F)F)ccc1Cl)c1cnn(-c2ccccc2)c1-n1cccc1`: the survival was -3% (active).
As for `Nc1ncc(S(=O)(=O)Nc2ccc(OC(F)(F)F)cc2)cn1`, the survival is 63%.
With `CCOc1cc(C(Nc2cc(C)ccn2)c2ccc3cccnc3c2O)ccc1OC` (centres undefined), the survival is 145%.
`CCOc1ccc(NC(=O)CCCc2nc(-c3cccc(OC)c3)no2)cc1`: the survival is 87%.
Regarding `COc1ccc(OC)c(CNc2ncc(-c3ccc(Cl)cc3)n2C)c1`, the survival was 34%.
Consider `CCCCN(Cc1ccco1)C(=O)c1cc2c(s1)-c1c(C)cccc1OC2`, for which the survival is 13% (active).
Take `Cc1ccc(N2CC(NC(=O)CCCc3ccccc3)CC2=O)cc1` (centres undefined): the survival was 53%.
On to `COc1cc(C(=O)N(Cc2cccnc2)c2nc3cc(C)c(C)cc3s2)cc(OC)c1OC`, for which the survival is 22%.
As for `O=C(Nc1cccc2c1CCCC2)N1CCOc2ccc(Cl)cc21`, the survival was 83%.
In the case of `O=C(Nc1ccccc1F)C(Cc1ccccc1)N1Cc2ccccc2C1=O` (centres undefined) it was 75%.
For `O=C(NCCO)c1ccc2[nH]c3c(c2c1)CCCC3` the value was 102%; for `Cc1cccc(NC(=O)CN2C(=O)COc3ccc(S(=O)(=O)Nc4ccccc4)cc32)c1C`, 123%; for `COC(=O)C1=C(c2ccccc2)c2ccccc2S(=O)(=O)N1CC(=O)Nc1ccc(OC)cc1OC`, 154%.
For `CCCCN(Cc1ccccc1)C(=O)c1oc(=O)c2ccccc2c1-c1ccc(C)cc1`, the survival was 0% (active).
Regarding `Cc1cccc(OCC(=O)Nc2cccc(-c3nc4ccccc4s3)c2)c1`, the survival is 5% (active).
In the case of `CCCCNC(=O)CN1C(=O)CSc2ccc(S(=O)(=O)N3CCC(C)CC3)cc21`, the survival is 92%.
Turning to `Cc1cc(C)cc(NC(=O)CSc2nncn3c2cc2occc23)c1`, the survival is 66%.
On to `Cc1cccc(NC(=O)c2ccc3c(c2)CCN3S(=O)(=O)c2ccccc2)c1C`, for which the survival is 84%.
With `CCOC(=O)c1c(Nc2ccc(C)c(C)c2)nnc(-c2ccccc2)c1-c1ccccc1`, the survival is 0% (active).
Consider `Cc1c(CCC(=O)N2CCCCC2)c(=O)oc2cc3occ(C(C)(C)C)c3cc12`, for which the survival was 74%.
As for `Cc1cccc(C(=O)N2CCc3cc(CNC(=O)c4ccnn4C)ccc32)c1`, the survival is 90%.
In the case of `O=C(c1cccs1)N1CCCn2c1nc1ccccc12` it was 106%; in that of `Cc1cc(C)cc(NC(=O)CN2C(=O)c3ccccc3Sc3ccc(C(=O)N4CCOCC4)cc32)c1`, 69%.
For `COc1ccc(-c2nc3ccccc3o2)cc1NC(=O)c1ccc(OCC(C)C)cc1`, the survival was 55%.
On to `O=C(NCc1ccccc1Cl)c1ccc(NC(=O)N2CCSc3ccccc32)cc1`, for which the survival was 67%.
Turning to `COc1cccc(N2CCN(S(=O)(=O)c3ccc(-c4ccno4)cc3OC)CC2)c1`, the survival is 57%.
Regarding `Cc1ccc(-c2nn(-c3ccccc3)c3c2cnc2ccccc23)cc1C`, the survival is 68%.
Regarding `Cc1ccc(CNC(=O)Cn2c(SCC(=O)Nc3ccc(F)cc3)nc3ccccc32)cc1`, the survival was 131%.
As to `COc1ccccc1N1CCN(CCC(=O)Nc2cccc(F)c2)CC1`, the survival was 76%.
For the molecule `CCN(CC)C(=O)c1ccc(Nc2nnc(-c3ccc(C)c(S(=O)(=O)NC)c3)c3ccccc23)cc1`, the survival is 79%.
For `COc1ccccc1Cc1nc2ccccc2nc1SCC(=O)Nc1cc(Cl)ccc1OC` the value was 89%; for `COc1ccccc1Nc1sc(C(=O)c2ccc3c(c2)OCO3)c(N)c1S(=O)(=O)c1ccccc1`, 83%; for `Cc1ccc(C(=O)NCC(c2ccco2)S(=O)(=O)c2ccc(Cl)cc2)cc1C` (centres undefined), 14% (active).
For `Cc1ccc(NC(=O)Cn2c(=O)ccc3cc(S(=O)(=O)N4CCC(C)CC4)ccc32)cc1Cl` the value was 88%.
On to `Cc1cccc(NC(=O)CN2C(=O)C(c3ccc(F)cc3)=NC23CCCCCC3)c1C`, for which the survival was 73%.
As to `CCC(C)NC(=O)C1CCN(S(=O)(=O)c2ccc3c(ccn3CC)c2)CC1` (centres undefined), the survival is 0% (active).
For `CC(C)c1cc(C(=O)NC(C)c2ccccc2)no1` (centres undefined) the value was 81%; for `COc1ccc(Nc2ncc3c(n2)CCN(Cc2ccc(Br)s2)C3)c(OC)c1`, 127%.
In the case of `Cc1cn2c(=O)cc(COC(=O)c3cccc(NC(=O)c4ccccc4C)c3)nc2s1` it was 71%; in that of `O=C(O)c1snc2c(=O)[nH]cnc12`, 105%.
Regarding `CCOC(=O)c1cnc2cc(C(F)(F)F)ccc2c1Nc1cc(C)ccc1OC`, the survival is 67%.
As to `Cc1ccc(NC(=O)CSc2nc3ccccc3n2CC(=O)N2CCC(C)CC2)cc1C`, the survival is -1% (active).
Turning to `COc1cc(CNC(=O)c2cnc3c(-c4cccc(C)c4)c(C)nn3c2C)cc(OC)c1OC`, the survival is 74%.
For `COc1ccc(-c2cc(-c3ccccc3)c(C#N)c(SCC(O)CS(=O)(=O)Cc3ccc(Cl)cc3)n2)cc1` (centres undefined), the survival is 141%.
For `Cc1ccc2oc(-c3ccc(Cl)c(NC(=O)c4cc5ccccc5o4)c3)nc2c1` the value was 66%; for `COc1ccc(N2CCN(C(=O)Cn3cnc4nc5c(cc4c3=O)CCCC5)CC2)cc1`, 78%.
In the case of `Cc1ccc(S(=O)(=O)Nc2nc3n(n2)C(c2ccc(Cl)cc2)C=C(c2ccccc2)N3)cc1` (centres undefined) it was -4% (active); in that of `O=C(c1ccc(Cl)cc1)n1nc(-c2ccccc2)nc1NCc1ccco1`, 24% (active).
For `COC(=O)C1=NN(C(=O)c2cccc(OC)c2)C(C)(O)C1` (centres undefined) the value was 123%; for `COc1ccc(S(=O)(=O)c2cn(C)c3ccc(C)cc3c2=O)cc1`, 82%; for `Cc1ccc(NC(=O)CCNS(=O)(=O)c2ccc3c(c2)CCCC(=O)N3)cc1`, 73%.
In the case of `COc1ccc(OC)c(NC(=O)CSc2ccnc(=O)[nH]2)c1`, the survival is 80%.
With `Cc1ccc(C(=O)Nc2c(C)nc3ccccn3c2=O)cc1C`, the survival was 69%.
For `CCCN1C(C(=O)c2ccccc2)=C(OC(=O)C(C)(C)C)c2ccccc2S1(=O)=O` the value was 86%; for `Cc1cc2ccccc2n1-c1ccc(C(=O)N2CCC(C(=O)NCc3ccccc3Cl)CC2)s1`, 60%; for `O=C(CN1C(=O)COc2ccc(S(=O)(=O)N3CCOCC3)cc21)N1CCN(c2ccccc2F)CC1`, 100%.
With `CCOc1ccccc1NC(=O)c1ccc(F)c(S(=O)(=O)NCc2ccc3c(c2)OCO3)c1`, the survival is 63%.
For `CC(C)c1ccc(/C=C(\C#N)c2nc(-c3ccc(O)cc3)cs2)cc1`, the survival was 0% (active).
As for `COc1ccc(CC(=O)Nc2cc(-c3cn4cccnc4n3)ccc2C)cc1OC`, the survival was 85%.
Consider `CCOc1ccc(-c2cn3c(n2)sc2cc(C(=O)NCCCN4CCCCC4)ccc23)cc1`, for which the survival is -1% (active).
Take `CCOCCCn1c(=N)c(S(=O)(=O)c2ccc(C)cc2)cc2c(=O)n3cccc(C)c3nc21`: the survival is 77%.
With `Cc1cc(C)c(NC(=O)Cn2c(=O)n(CCCCC(=O)NCc3ccccc3Cl)c(=O)c3ccccc32)c(C)c1`, the survival is 106%.
Consider `Cc1ccc(-c2cc(C(=O)NCc3ccccc3)c3c(-c4ccc(C)cc4)[nH]nc3n2)cc1`, for which the survival was 75%.
As for `Cc1ccc(-n2ncc3c(NCc4ccccc4)ncnc32)cc1Cl`, the survival was -6% (active).
Take `COC(=O)c1ccccc1NC(=O)c1cc(-c2ccc(Cl)cc2)on1`: the survival is 71%.
As for `O=C(CS(=O)(=O)c1cccc2nsnc12)NCc1ccccc1Cl`, the survival was 136%.
`Cc1ccc(OCCCn2c(C3CC(=O)N(c4cccc(Cl)c4)C3)nc3ccccc32)c(C)c1` (centres undefined): the survival was 90%.
Regarding `CCC(=O)C1=C(c2ccccc2)N(C(=O)CC)n2c(nnc2-c2ccccc2)S1`, the survival was -6% (active).
Turning to `Cc1cccc(NC(=O)c2cc3c(C)nn(-c4ccccc4)c3s2)c1`, the survival is -2% (active).
Regarding `COc1ccc(C(CNC(=O)c2ccc(C)cc2)N2CCOCC2)cc1` (centres undefined), the survival was 92%.
In the case of `CCN(C(=O)CSc1nc(-c2ccc(C(C)C)cc2)no1)c1cccc(C)c1` it was 72%; in that of `CCCC(C(=O)Nc1cc(C)c(Cl)cc1OC)N1Cc2ccccc2C1=O` (centres undefined), 71%; in that of `Cc1ccc(C)c(NC(=O)Cn2c(=O)n(Cc3ccco3)c(=O)c3oc4ccccc4c32)c1`, 87%.
`CCN(CC)c1cc(C)c2cc(NC(=O)/C=C/c3ccccc3Cl)ccc2n1`: the survival was 76%.
For `Cc1ccc(CCNC(=O)CCS(=O)(=O)c2cc3c(cc2Cl)NC(=O)CO3)cc1` the value was 91%; for `COc1ccc(Cn2c(CNS(=O)(=O)c3ccc4c(c3)CCCC4)nc3cccnc32)cc1`, 133%.
Consider `COc1ccc(CNCCNC(=O)c2cccs2)c(OC)c1OC`, for which the survival is 108%.
In the case of `COc1ccc(CNC(=O)Cn2nc3c(cc2=O)CCCC3)cc1`, the survival was 64%.
Consider `Cc1ccccc1OCC(=O)Nc1ccc(-c2nc3ncccc3o2)cc1`, for which the survival is 69%.
On to `OCc1nc2ccccc2n1Cc1c(F)cccc1Cl`, for which the survival was 98%.
As to `Cn1cc(-c2cc3n(n2)CCC(=O)N3CCCC(=O)NCc2ccc(Cl)cc2)c2ccccc21`, the survival is 124%.
For `Cc1nc2ccccn2c(=O)c1NC(=O)c1ccc(C(F)(F)F)cc1` the value was -2% (active).
